Measured values published in PubChem BioAssay (NCATS).
Records with an inconclusive call do not appear. Activity calls are given as the source filed them. Calls follow the shape of the dose curve; as a rule, active = well fitted cell-killing curve with a large enough effect; inconclusive = small, poorly fitted or top-dose-only effect, or effect the other way; inactive = no such curve, though single readings can be large or run the other way.

Experiment: Quantitative High-Throughput drug screen in 47 multiple myeloma cell lines against the NCATS MIPE library collection: Karpas25_ECACC cell viability assay (AID 1918968; also: nearly all actives have a fitted effect of over 35% in size)
Conditions: Karpas25 myeloma viability, CellTiter-Glo ATP, 48 h; series mostly up to 45.8 µM
Text: PI: Beverly A. Mock Ph.D.
Laboratory of Cancer Biology and Genetics,
Center for Cancer Research, National Cancer Institute,
National Institute of Health, Bethesda, Maryland
Drug resistance and disease progression are common in multiple myeloma (MM) patients, underscoring the need for new therapeutic combinations. […] We hypothesized that effective combinations would reduce MYC expression and enhance p16 activity. […] These preclinical data identify potentially useful drug combinations for evaluation in drug-resistant MM and reveal potential mechanisms of combined drug sensitivity.
Described herein is the primary MIPE qHTS used to cherrypick compounds. Validated compounds were then further tested for potential synergistic activiy.
[1] Peat TJ, Gaikwad SM, Dubois W, Gyabaah-Kessie N, Zhang S, Gorjifard S, Phyo Z, Andres M, Hughitt VK, Simpson RM, Miller MA, Girvin AT, Taylor A, Williams D, D'Antonio N, Zhang Y, Rajagopalan A, Flietner E, Wilson K, Zhang X, Shinn P, Klumpp-Thomas C, McKnight C, Itkin Z, Chen L, Kazandijian D, Zhang J, Michalowski AM, Simmons JK, Keats J, Thomas CJ, Mock BA. Drug combinations identified by high-throughput screening promote cell cycle transition and upregulate Smad pathways in myeloma. Cancer Lett. 2023 Aug 1;568:216284. doi: 10.1016/j.canlet.2023.216284. Epub 2023 Jun 24. PMID: 37356470; PMCID: PMC10408729.
SEQUENCE No. (e.g., 1, 2, 3, etc.); […] (e.g., Cells, Incubation, Reagent, etc.); VALUE and DESCRIPTION.
1; Cells; 5 uL; white, solid bottom 1536-well Greiner assay plate.
2; Compounds; 23 nL; Kalypsis pin tool (Wako USA) equipped with a 1536-well pin head to transfer to the assay plates.
3; Incubation; 48 hours; 37C incubation.
4; Reagent;5uL; CellTiter Glo (Promega).
5; Detector; 425V; Luminescence; Viewlux PerkinElmer.
NOTES (numbers refer to Sequence numbers above)
1. The cell-based screening methods employed in this study were like those previously published. Briefly, the corresponding myeloma cell lines were screened in 1,536-well plates with 500 cells, 5-uL per well for inhibition of cell viability (assessed by measuring ATP levels with CellTiterGlo).
2. NCATS MIPE 4.0 library of approved and investigational drugs were added using the Kalypsis pin tool. Wells treated with DMSO only for 100% viability and media only wells for 0% viability were used as controls.
3. The assay plates were covered and incubated for 48 hours in a 37C, 5% CO2 incubator with controlled humidity.
4. After 48 hours, CellTilter-GloTM luminescent substrate mix (Promega) reagent was added to the assay plate and plates we incubated for 5 min at room temperature.
5. Signal was measured as median relative luminescence units on a ViewLux (PerkinElmer) multiplate reader.
[1] Heske CM, Davis MI, Baumgart JT, Wilson K, Gormally MV, Chen L, Zhang X, Ceribelli M, Duveau DY, Guha R, Ferrer M, Arnaldez FI, Ji J, Tran HL, Zhang Y, Mendoza A, Helman LJ, Thomas CJ. Matrix Screen Identifies Synergistic Combination of PARP Inhibitors and Nicotinamide Phosphoribosyltransferase (NAMPT) Inhibitors in Ewing Sarcoma. Clin Cancer Res. 2017 Dec 1;23(23):7301-7311. doi: 10.1158/1078-0432.CCR-17-1121. Epub 2017 Sep 12. PMID: 28899971; PMCID: PMC6636827.
Potency is read from the fitted curve at half-maximal effect.

Structure (SMILES) | Potency
CNC(=O)c1cccc(-c2ccc3c(N4CCOC[C@H]4C)nc(N4CCOC[C@H]4C)nc3n2)c1 | 0.0743 µM (active)
CCOC(=O)[C@@H](N)Cc1ccc(-c2cc(O[C@H](c3ccc(Cl)cc3-n3ccc(C)n3)C(F)(F)F)nc(N)n2)cc1 | 18.7 µM (active)
O=C(O)C[C@H](O)C[C@H](O)C=Cc1c(C2CC2)nc2ccccc2c1-c1ccc(F)cc1 | 4.69 µM (active)
C=CC1=C(C(=O)O)N2C(=O)[C@@H](NC(=O)C(=NO)c3csc(N)n3)[C@H]2SC1 | inactive
Nc1nc(=O)n([C@H]2CSC(CO)O2)cc1F (stereo not given in full) | inactive
COc1ccc(Nc2cc(-c3cnc(N)nc3)nc(N3CCOCC3)n2)cn1 | 1.66 µM (active)
COc1cc2c(cc1O)CCC1C2CC[C@@]2(C)C1CC[C@@H]2O (stereo not given in full) | 2.96 µM (active)
NC(=O)Nc1sc(-c2ccc(F)cc2)cc1C(N)=O | 0.418 µM (active)
CCOC(=O)[C@H](CCc1ccccc1)N[C@@H](C)C(=O)N1[C@@H](C(=O)O)C[C@H]2CCC[C@@H]21 | 7.43 µM (active)
Nc1nc2c(c(=O)[nH]1)N(C=O)[C@H](CNc1ccc(C(=O)N[C@@H](CCC(=O)O)C(=O)O)cc1)CN2 | inactive
CCCCCCCCCCCCc1ccc(S(=O)(=O)Nc2nncs2)cc1 | inactive
O=C(O)C=Cc1ccc(Cn2ccnc2)cc1 | inactive
CC(=O)NCC(=O)N1[C@H]2CC[C@H]1c1cc(Nc3ncc(C(F)(F)F)c(NC4CCC4)n3)ccc12 | 1.87 µM (active)
Oc1ccc(-c2ccc(-c3cc(Nc4cccc(CNC5CC5)c4)n[nH]3)cc2)c(O)c1 | 1.05 µM (active)
CCOC(=O)C=C[C@H](C[C@@H]1CCNC1=O)NC(=O)[C@@H](CC(=O)[C@@H](NC(=O)c1cc(C)on1)C(C)C)Cc1ccc(F)cc1 | inactive
O=C(NNC(=O)c1ccc(CNS(=O)(=O)c2ccc(F)c(Cl)c2)cc1)c1ccccc1 | inactive
CN1CCc2c(c3ccccc3n2Cc2ccc(C(=O)NO)cc2)C1 | 10.5 µM (active)
CC1(C)[C@H](O[C@H]2O[C@H](C(=O)O)[C@@H](O)[C@H](O)[C@H]2O[C@@H]2O[C@H](C(=O)O)[C@@H](O)[C@H](O)[C@H]2O)CC[C@@]2(C)[C@H]1CC[C@]1(C)[C@H]2C(=O)C=C2[C@H]3C[C@@](C)(C(=O)O)CC[C@]3(C)CC[C@]21C | inactive
CON=C(C(=O)N[C@@H]1C(=O)N2C(C(=O)O)=C(CSC(=O)c3ccco3)CS[C@H]12)c1csc(N)n1 | 16.6 µM (active)
Nc1ccn(C[C@@H](CO)OCP(=O)(O)O)c(=O)n1 | inactive

Structure (SMILES) | Potency
Cn1cnc(=N)c2[nH]cnc21 | 0.0743 µM (active)
CCCNS(=O)(=O)Nc1ncnc(OCCOc2ncc(Br)cn2)c1-c1ccc(Br)cc1 | inactive
CC(C)(O)Cn1c(NC(=O)c2ccc(-c3cn[nH]c3)s2)nc2cc(CN3CCOCC3)ccc21 | 0.935 µM (active)
C#C[C@]1(O)CC[C@@H]2[C@@H]3CCc4cc(O)ccc4[C@H]3CC[C@@]21C | 18.7 µM (active)
CC(N[C@H]1CCCC[C@H]1NC(=O)c1ccc(Cl)cc1)c1cccc2ccccc12 (stereo not given in full) | 14.8 µM (active)
C=CCNC1=C2C[C@@H](C)C[C@H](OC)[C@@H](O)[C@@H](C)C=C(C)[C@H](OC(N)=O)[C@@H](OC)C=CC=C(C)C(=O)NC(=CC1=O)C2=O | 1.48 µM (active)
CCC[C@H]1C[C@H](C(=O)N[C@@H]([C@@H]2O[C@@H](SC)[C@@H](O)[C@@H](O)[C@@H]2O)[C@H](C)Cl)N(C)C1 | inactive
Cc1cn([C@@H]2O[C@H](CO)[C@@H](O)[C@H]2F)c(=O)[nH]c1=O | inactive
O=C(Nc1cc2cc[nH]c2cn1)c1ccccc1 | 8.33 µM (active)
CN(CC(=O)N(Cc1ccc(C2CCCCC2)cc1)c1ccc(C(=O)O)c(O)c1)S(=O)(=O)c1c(F)c(F)c(F)c(F)c1F | 5.26 µM (active)
Cn1cc(CNCC2CCN(c3ncc(C(=O)NO)cn3)CC2)c2ccccc21 | 0.0118 µM (active)
C[C@H](NC(=O)Cc1cc(F)cc(F)c1)C(=O)N[C@H](C(=O)OC(C)(C)C)c1ccccc1 | inactive
NC(=NCCCCCCN=C(N)N=C(N)Nc1ccc(Cl)cc1)N=C(N)Nc1ccc(Cl)cc1 | 2.96 µM (active)
CC(=O)N[C@@H]1[C@H](O[C@@H]2c3ccc(c(Cl)c3)Oc3cc4cc(c3O[C@H]3O[C@H](CO)[C@@H](O)[C@H](O)[C@H]3NC(=O)CCCCCCCC(C)C)Oc3ccc(cc3Cl)C[C@H]3NC(=O)[C@H](N)c5ccc(O)c(c5)Oc5cc(O)cc(c5)[C@H](NC3=O)C(=O)N[C@H]4C(=O)N[C@H]3C(=O)N[C@@H]2C(=O)N[C@@H](C(=O)O)c2cc(O)cc(O[C@H]4O[C@H](CO)[C@@H](O)[C@H](O)[C@H]4O)c2-c2cc3ccc2O)O[C@H](CO)[C@@H](O)[C@@H]1O | inactive
CCCc1nc(C(C)(C)O)c(C(=O)O)n1Cc1ccc(-c2ccccc2-c2nn[nH]n2)cc1 | inactive
CCCNC(=O)[C@H]1O[C@H]1C(=O)N[C@H](C(=O)N1CCC[C@@H]1C(=O)OC)C(C)CC (stereo not given in full) | 14.8 µM (active)
O=C(O)C(=O)Nc1cccc(C2=NN=N[N]2)c1 | inactive
COc1cc(OC)c(C=CS(=O)(=O)Cc2ccc(OC)c(NCC(=O)O)c2)c(OC)c1 | 0.332 µM (active)
N#CC(=C(N)Sc1ccc(N)cc1)c1ccccc1C(F)(F)F | 13.2 µM (active)
Cn1cc(C=CC(=O)c2cccc(F)c2)cc1C=CC(=O)NO | 8.33 µM (active)
